Laboratory results taken from PubChem BioAssay (NCI).
The panel holds about 83,000 compounds, 20% with a hit somewhere; the sample as a whole holds those more often.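 Testing used 96-well plates and a 48-hour single-concentration exposure. Example: -40 means 40% of the starting cells died.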 Unmarked numbers belong to inactive results. The source made the active and inactive calls. Rule for the calls: active = growth percent below 10; inactive = the rest.

system: HL-60(TB) leukemia; assay: NCI-60 one-dose screen, 48 h (100 = growth as untreated, 0 = no growth, -100 = all killed); settings: 10 µM unless noted

Row | SMILES | growth
1 | COC(=O)/C(CCC=C(C)C)=C1\[C@@H](OC(C)=O)C[C@@]2(C)[C@H]1C[C@@H](O)[C@H]1[C@@]3(C)CC[C@H](NCc4ccccc4)[C@@H](C)[C@@H]3CC[C@@]12C | 43%
2 | CCN(CC)CCN1CC(O)=C(c2nc(-c3ccc(Cl)cc3)cs2)C1=N | -33.7% (active)
3 | COc1ccc(C2=NN(c3ccc(S(N)(=O)=O)cc3)C(c3cn(-c4ccccc4)nc3-c3ccc(Cl)cc3)C2)cc1 (stereo not given) | 84.5%
4 | COc1cccc(/C=C2\SC(N3CCN(c4ccccn4)CC3)=NC2=O)c1 | 95.5%
5 | Cc1ccc(S(=O)(=O)n2cc(C3C(Cl)C(=O)N3c3ccc(N4CCOCC4=O)cc3)c3ccccc32)cc1 (stereo not given) | 22.1%
6 | COc1cc(-c2nn(-c3cccc(NC(=O)Nc4ccc(Cl)c(C(F)(F)F)c4)c3)cc2-c2ccncc2)ccc1Cl | -19.8% (active)
7 | ClC(Cl)c1nc(-c2ccccc2)n2nc(-c3ccccc3)cc2n1 | -7.03% (active)
8 | CC(=O)OC1Oc2cc(C)c(C)cc2-c2oc(=O)c(-c3cc4ccccc4oc3=O)cc21 (stereo not given) | 93.4%
9 | COc1ccc(C2=NN(c3nc(-c4ccc(OC)cc4)c(C#N)c(=O)n3C)C(=O)CC2)cc1 | 99.5%
10 | COc1cc(-c2nn(-c3ccc(NC(=O)c4ccc(Cl)c(Cl)c4)cc3)cc2-c2ccncc2)ccc1Cl | 33.8%
11 | CCNC(=O)Oc1ccc(/C(=C(/CC)Cc2ccccc2)c2ccc(OCCN3CCOCC3)cc2)cc1 | 5.28% (active)
12 | CN(C)c1ccc(N=Nc2ccc(Br)cn2)c(O)c1 | -41.4% (active)
13 | Cc1cc(C)c(C(=O)OC(C)CNC2CCCCC2)c(C)c1 (stereo not given) | 87.5%
14 | COc1ccc(-c2cc3c4c(nc5ccccc5c4c2)CC(c2cc(OC)c(OC)c(OC)c2)O3)cc1 (stereo not given) | 106%
15 | O=C1OC(c2ccc(Cl)c(Cl)c2)=C/C1=C/c1cccc([N+](=O)[O-])c1 | 103%
16 | CN1CC(c2ccc(Br)cc2)C(C(=O)c2ccc(Br)cc2)C12C(=O)Nc1ccccc12 (stereo not given) | 98.4%
17 | Cc1cccc(Oc2ccc(Nc3ncnc4ccc(NC(=O)CN(C)C)cc34)cc2Cl)c1 | -48% (active)
18 | CC(CC(=O)c1ccccc1)c1ccccc1 (stereo not given) | 102%
19 | O=C(O)CCN1C(=O)/C(=C/C(Cl)=C/c2ccccc2)SC1=S | 5.78% (active)
20 | CCOC(=O)N1CCc2c(sc3c2C(=O)N[C@H](c2ccc(OC)cc2)N3)C1 | 99.8%

Row | SMILES | growth
21 | CNC(=O)c1ccccc1Nc1nc(Nc2cc(OC)c(OC)c(OC)c2)ncc1Br | 19%
22 | COc1ccc(C(=O)/C=C/c2ccc(Cl)cc2)cc1S(N)(=O)=O | -3.41% (active)
23 | CC(C)OC(=O)c1cc(NC(=S)OC(C)C)ccc1Cl | 86.2%
24 | COc1cc2c(c(OC)c1OC)C(=O)/C(=C/c1cc(C)c(O)c(C)c1)S2 | 13.6%
25 | CCCOC(=O)Nc1nc2ccc(SCC)cc2s1 | 76.4%
26 | S=c1[nH]ccn1-c1c(Cl)cccc1Cl | 93.5%
27 | CNC(=O)c1cccc(Cn2nc(C)c(NC(=O)c3ccc(COc4ccc(C(F)(F)F)cc4C)cc3)c2C)c1 | 47.1%
28 | C=C(C)[C@@H]1CC[C@]2(C(=O)OCCOCCOCC[P+](c3ccccc3)(c3ccccc3)c3ccccc3)CC[C@]3(C)[C@H](CC[C@@H]4[C@@]5(C)CC[C@H](OC(C)=O)C(C)(C)[C@@H]5CC[C@]43C)[C@@H]12 | -62.3% (active)
29 | CC(C)(C)OC(=O)N1CCc2c(sc3ncnc(N/N=C/c4ccc(Br)cc4)c23)C1 | 83.1%
30 | C=C(C)[C@@H]1CC[C@]2(C(=O)N3CCN(C)CC3)CC[C@]3(C)[C@H](CC[C@@H]4[C@@]5(C)CC[C@H](OC(=O)c6ccccc6C(=O)O)C(C)(C)[C@@H]5CC[C@]43C)[C@@H]12 | 106%
31 | COc1ccc(/C=C(\C#N)c2cc3ccccc3n2S(C)(=O)=O)cc1 | 89.6%
32 | COc1cc(/C=N/NC(=O)c2ccc(C(F)(F)F)nc2Nc2cc(Cl)ccc2C)cc(OC)c1OC | 107%
33 | CN(c1ncccc1CNc1nc(Nc2ccc3c(c2)CC(=O)N3)ncc1C(F)(F)F)S(C)(=O)=O | -40% (active)
34 | COc1cc(C(C)(C)C)cc(OC)c1C(O)(c1c(OC)cc(C(C)(C)C)cc1OC)c1c(OC)cc(C(C)(C)C)cc1OC | -63.7% (active)
35 | CCOC(=O)c1c(-c2ccccc2)n2c(=O)cc(C)c3c(O)c(O)cc1c32 | 11.7%
36 | O=C(Nc1cccc(C2=NCCN2)c1)c1ccc(-c2ccc(C(=O)Nc3cccc(C4=NCCN4)c3)cc2)cc1 | 16%
37 | COc1ccc(C(c2cc(OC)c(OC)c(OC)c2)N2CCCC2)cc1 (stereo not given) | 35.5%
38 | COC(=O)/C=C1\S/C(=N\NC(=O)c2cc3ccc2/C=C\c2ccc(cc2)/C=C\3)N(c2ccccc2)C1=O | 16.4%
39 | CCC(C)(C)C(=O)O[C@H]1C[C@@H](C)C=C2C=C[C@H](C)[C@H](CC[C@@H]3CC(SCCN)CC(=O)O3)[C@H]21 (stereo not given in full) | 37.6%
40 | Cc1ccc(Cn2c(-c3cccs3)nc3ccccc32)cc1 | 122%
